High-throughput results from PubChem.
Sampled rows, rich in hits. Any-hit rate of the full collection: about 3.6%.
Anthrax LF inh2: anthrax lethal factor protease inhibition | P15917 | multiplex microsphere protease cleavage assay, LF | inhibition, % at 10 µM | hit rate 0.12% among 360,000 | AID 588501
BoNT-A LC inh2: blocks Botulinum neurotoxin A light chain protease; multiplex microsphere protease substrate cleavage, flow cytometry; inhibition, % at 10 µM; hit rate 0.17% among 360,000; AID 588499
Autofluor counter: counter-screen for toxin protease inhibitors: compound fluorescence | compound autofluorescence counterscreen, microsphere flow cytometry; active compounds read high | hit rate 3.1% among 360,000 | AID 624483 | fluorescence intensity (concentration not given with the values); in the data active means fluorescence intensity above about 16000; inconclusive means no clear call, values can overlap the other calls
MazF activator: MazEF (E. coli) toxin RNase activation | AID 504720 | FAM/BHQ RNA-DNA oligo cleavage fluorescence, 5 h | hit rate 0.32% among 350,000 | activation, % at 20 µM; in the data active means activation above about 50%
Target sequence (P0AE70 whole entry, looked up): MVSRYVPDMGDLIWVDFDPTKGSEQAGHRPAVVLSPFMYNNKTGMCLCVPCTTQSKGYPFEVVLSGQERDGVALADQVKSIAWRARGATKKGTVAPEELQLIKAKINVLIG
BoNT F protease: blocks Botulinum neurotoxin F light chain protease; Multiplex microsphere protease cleavage assay, flow cytometry; inhibition, % at 10 µM; hit rate 0.22% among 360,000; in the data active means inhibition above about 35%, passing the limit was not always enough; inconclusive means no clear call, values can overlap the other calls
Numbers stand for hits; 0 = inactive; ? = inconclusive; - = not tested or not shown. Unless noted, no stated cut-off is given here; in the data, active means inhibition above about 30%; inconclusive means no clear call, values can overlap the other calls; inactive means below that.

SMILES	Anthrax LF inh2	BoNT-A LC inh2	Autofluor counter	MazF activator	BoNT F protease
CCN1C(=O)/C(=C2/C=Cc3ccccc3N2C)OC1=S	-	-	-	113.0	-
COc1ccccc1C(=O)N=C1SC2CS(=O)(=O)CC2N1c1ccccc1 (configuration not stated)	0	0	0	0	0
COc1ccccc1CC(=O)Nc1cc2oc3ccccc3c2cc1OC	0	0	0	0	34
CCCCOc1ccc(-c2n[nH]c(=S)n2Cc2ccccc2)cc1	0	0	0	0	34.5
O=C1OCCN1N=Cc1ccco1	0	0	0	0	0
CC(=O)c1ccc(S(=O)(=O)N2CCN(CC(=O)NC(=O)NC3CCCCC3)CC2)cc1	0	0	0	0	0
CCc1nnc(NC(=O)Nc2ccccc2OC)s1	0	?	22103	0	0
CC1(C)CC(=O)C(C=NCC2CCNCC2)=C(O)C1	0	0	0	0	0
Oc1cccc(/C=N/NC(=S)Nc2cccnc2)c1O	0	0	0	0	0
COc1ccc(CCN2C(=O)CCC2(C)C(=O)NCc2cccnc2)cc1OC (configuration not stated)	0	0	0	0	0
COc1cc2c(C(=O)N3CCN(C)CC3)c(C)n(-c3ccccc3)c2cc1Br	0	0	25113	0	0
COc1cc(CN2CCN(c3ccccc3C)CC2)cc([N+](=O)[O-])c1O	0	0	0	0	0
COc1cc(C(=O)N2CC(C)OC(C)C2)c([N+](=O)[O-])cc1OC (configuration not stated)	0	0	18981	0	0
COc1ccccc1N(CN1CCCC1=O)C(=O)c1ccccc1F	0	0	0	0	0
CS(=O)(=O)Nc1ccc(C(=O)Nc2ccc3c(c2)OCCO3)cc1	0	0	20301	0	0
Cc1sc(NC(=O)c2ccco2)c(C(c2ccncc2)N2CCOCC2)c1C (configuration not stated)	0	0	18732	0	0
COc1ccc(CCC(=O)OCC(=O)NC2CCCC2)cc1OC	0	0	0	0	0
O=C(O)c1sccc1Oc1ccc(NS(=O)(=O)c2ccccc2)cc1	0	0	0	0	0
Fc1cccc(CN2CCN(c3ncccn3)CC2)c1	0	0	19248	0	0
COCC(=O)NC1CCN(C(=O)Nc2ccc(Br)cc2)CC1	0	0	16587	0	0
O=C(c1ccco1)N1CCN(c2ccc(S(=O)(=O)N3CCCC3)cc2)CC1	0	0	22603	0	0
COc1ccc(-c2cc(N)n(S(=O)(=O)c3c(F)c(F)c(F)c(F)c3F)n2)cc1OC	0	?	16388	0	0
O=C(OCc1ccccc1Cl)c1cccnc1Cl	0	0	21281	0	0
COC(=O)[C@H](CC(C)C)N1Cc2cc(OC)cc(OC)c2-c2ccccc2S1(=O)=O	0	0	0	0	0
Cc1ccc(C)c(N2CN(Cc3ccco3)CNC2=S)c1	0	0	0	0	0
SMILES	Anthrax LF inh2	BoNT-A LC inh2	Autofluor counter	MazF activator	BoNT F protease
COc1ccc(-n2nc(N)c3c(=O)oc(N(C)C)nc32)cc1	0	0	16554	0	0
COc1ccccc1C(=O)Nc1sc2c(c1C(N)=O)CCCC2	0	0	0	0	0
COc1cccc(NC(=O)CN(C)C(=O)c2ccc(OCC3CCCO3)cc2)c1 (configuration not stated)	-	-	-	0	-
O=C1NC2(CCCCC2)N=C1c1ccc(F)cc1	0	0	22118	0	0
Cc1ccccc1CN(c1ccc(C(N)=O)cc1)S(C)(=O)=O	0	0	16249	0	0
Cc1cc(NC(=O)COC(=O)CCn2c(C)csc2=O)c([N+](=O)[O-])cc1C	0	0	0	0	0
Cc1ccc(Cn2cc(CN3CC(N(C)C)CS3(=O)=O)nn2)cc1 (configuration not stated)	0	0	0	-	0
Cc1cccc(OCCSc2nnc(-c3ccoc3C)n2C)c1	0	?	20328	0	0
CCN(CC)S(=O)(=O)c1ccc(C(=O)OCC(=O)N2CCOCC2)cc1	0	0	0	0	0
O=C(Nc1ccccc1C(=O)NCCCn1ccnc1)c1ccccc1	0	0	20501	0	0
Cc1cc(C(=O)N2CCC3(CC2)OCCO3)no1	0	0	0	0	0
Cc1nc(C(F)(F)F)ccc1C(=O)N1CCC1(C)C(=O)NS(C)(=O)=O (configuration not stated)	0	0	0	-	0
CC(=O)Nc1cc(-c2ccc(N3CCN(C)CC3)cc2)cn2c(-c3cccc(C(C)=O)c3)cnc12	0	0	0	-	0
COc1ccc(S(=O)(=O)Nc2cccc(C)c2C)c2cccnc12	0	0	0	0	0
Cc1cc(C)cc(N(C(=O)Cc2cccs2)C(C(=O)NC2CCCCC2)c2ccccn2)c1 (configuration not stated)	0	?	23274	0	0
COc1cccc(NC(=O)c2cc(-c3cccnc3)nc3c(Cl)cccc23)c1	0	0	0	0	0
O=C(NC1CCCCC1)C(c1cccnc1)N(C(=O)CCl)c1ccccc1Cl (configuration not stated)	0	0	0	0	38.3
O=C(Nc1cccc2ccccc12)/C(=C/c1ccc([N+](=O)[O-])cc1)NC(=O)c1ccccc1	0	34	0	0	0
CCCn1nnnc1NCc1ccc(N(CC)CC)cc1	0	0	0	554.9	0
Cc1ccc(-c2ccc(/C=C/C(=O)c3ccccc3)o2)cc1	0	44.4	0	0	0
Cc1cc(Cl)ccc1NC(=O)Nc1c(C)n(-c2ccccc2)c(=O)n1C	0	0	22798	0	0
COc1ccc(N2CCN(C(=O)CSc3ncnc4scc(-c5ccc(C)cc5)c34)CC2)cc1	0	0	?	0	0
CCOc1ccc(OCC)c(S(=O)(=O)n2ccnc2C)c1	0	0	0	0	0
Cc1c(C(=O)NCc2ccccc2)sc(=O)n1Cc1ccccc1F	0	0	0	-	0
C=C(C)CSc1nnc2n(C)c(=O)c3c4c(sc3n12)CCC4	0	0	0	0	0
SMILES	Anthrax LF inh2	BoNT-A LC inh2	Autofluor counter	MazF activator	BoNT F protease
Cc1c(NC(=O)NCc2ccccc2)c(=O)n(-c2ccccc2)n1C	0	0	22336	0	0
N#Cc1c(-n2ccnc2)cccc1-n1ccnc1	0	0	21837	0	0
CCN(c1ccccc1)S(=O)(=O)c1ccc(N)c(OC)c1	0	0	0	0	0
CCCC1=C(C(=O)OCC)C(c2cc(Cl)cc(OC)c2OCc2ccccc2)NC(=O)N1 (configuration not stated)	0	0	21474	0	0
CC(C)CC1NC(=O)c2cc3ccccc3cc2-n2c1nc1ccc(Cl)cc1c2=O (configuration not stated)	0	0	0	0	0
O=C(COc1ccc(Br)cc1Br)NC(=S)N1CCCc2ccccc21	31	0	0	0	0
CCOC(=O)c1c(C)c(C(=O)NCc2ccco2)c(C)n1CC	0	0	0	0	0
COc1ccc(CCNC(=O)CN2C(=O)c3cccc4cccc(c34)C2=O)cc1OC	0	0	0	0	0
